High-throughput results as filed in PubChem.
RAM network inh: inhibitors of the yeast RAM network, primary screen, dse1pr::URA3 reporter, 5-FOA selection; S. cerevisiae dse1pr::URA3 reporter, 5-FOA growth OD615, 2 d; analog-sensitive cbk1-as2 kinase mutant strain; inhibition, % at 50 µM; 1.8% of 190,000 active; AID 868, 2007;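 active = inhibition above a set limit, 3 SD over mean compound inhibition, cut at about 8.4% in these data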;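 also: inhibition rescues growth on 5-FOA so higher OD means more RAM inhibition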
L major viab: Leishmania major promastigote growth inhibition, primary screen. Leishmania major promastigotes, resazurin fluorescence viability. inhibition, % at 10 µM. 9% of 200,000 active; in the data active = inhibition above about 50%;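 also: promastigotes grown with compound for 44 hours at 28 °C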
WT yeast gro inh: growth inhibition of WT strain, primary screen, mitochondrial fusion inhibitor project, WT and mutant strains, chemical genetic; mitochondrial fusion phenotypic screen; inhibition, % at 10 µM; 2.1% of 190,000 active; AID 1362, 2008; in the data active = inhibition above about 58%; tested in S. cerevisiae
CHOP inh: inhibitors of CHOP promoter induction, primary screen, cell-based, unfolded protein response, luciferase reporter | inhibition, % at 10 µM | 3.8% of 220,000 active | CHO-K1 CHOP-promoter luciferase, tunicamycin-induced, 15-18 h;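 active = compounds that reduced the stress-induced luciferase reporter signal by more than about 70% of percent inhibition, limit read from the data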
A number is an active result; - = inactive; . = not tested or not shown. The list is not random: actives were taken first. Their share in the collection is about 13%.

SMILES	RAM network inh	L major viab	WT yeast gro inh	CHOP inh
Cc1ccc(-n2c(C)cc(/C=N/NC(N)=S)c2C)cc1	-	100	-	-
CC(C)(C)c1ccc(OCCC(=O)NC2=NCCS2)cc1	-	-	76	-
O=C(NNC(=O)c1cc(O)c(O)c(O)c1)NC1CCCCC1	-	92	-	-
O=C(c1ccccc1)N1CCCC(C(=O)N2CCN(c3ccccc3)CC2)C1 (configuration not stated)	.	.	.	-
O=C(O)[C@@H]1C[C@@H](C(=O)O)N1	.	.	.	-
C=CCNC(=O)/C(C#N)=C/c1c(N(Cc2ccccc2)Cc2ccccc2)nc2ccccn2c1=O	-	76.0	-	-
Cc1ccc(-c2nnn(CC(=O)N3CCCCC3)n2)o1	-	-	-	-
C=C(C)C1CC=C(C)/C(=N\NC(=O)CCC(=O)Nc2ccc(C)c(C)c2)C1 (configuration not stated)	.	.	.	77
CC/C(O)=C1\C(=O)CCCC1=NCCc1c(C)[nH]c2ccc(C)cc12	.	.	.	-
O=C(NC1CCCCC1)N1CCC(c2nc(-c3ccc(S(=O)(=O)N4CCCC4)cc3)no2)CC1	-	75	-	-
CC(OC(=O)C1=COCCO1)C(=O)Nc1ccc(Oc2ccccc2)cc1 (configuration not stated)	10.4	-	-	-
O=C(N/N=C\c1ccc([N+](=O)[O-])o1)c1cncc(Br)c1	.	.	.	-
CCn1c(NCc2cc(Cl)ccc2O)nc2ccccc21	.	.	.	-
COc1ccccc1NC(=O)CC1S/C(=N/N=C2\CCCc3ccccc32)NC1=O (configuration not stated)	-	-	63.2	-
CCCCn1c(-c2ccncc2)nc2c1c(=O)[nH]c(=O)n2CC(C)C	-	-	-	-
NC1=NC(=Nc2ccc(Cl)cc2)c2ccccc21	-	-	-	-
Cc1ccc(-n2cc(CN3CCN(Cc4nccn4C)CC3)c(-c3cccc(C)c3)n2)cc1	-	-	66.0	-
CCN1C(=O)/C(=C2/C=Cc3ccccc3N2C)OC1=S	-	-	-	-
O=C(CN1CCCC1)Nc1ccccc1C(=O)c1ccccc1	.	.	.	-
COc1ccc(-c2cc(C(=O)N3CC4(C)CC3CC(C)(C)C4)no2)cc1OC (configuration not stated)	-	-	-	73
Cc1cccc(NC(=S)NC2CCN(Cc3ccccc3)CC2)c1C	-	89	-	-
COc1ccccc1N(C(=O)CCl)c1cn(C(C)=O)c2ccccc12	.	.	.	-
Fc1ccc(NC(=S)Nc2ccc(F)c(Cl)c2)cc1Cl	-	97	-	-
O=C(NCc1ccccc1Cl)C1CCN(S(=O)(=O)c2ccc(F)cc2)CC1	-	-	-	-
Cc1c(N2C(=O)C(=O)/C(=C(/O)c3ccc(Cl)cc3)C2c2ccccc2)c(=O)n(-c2ccccc2)n1C (configuration not stated)	-	-	-	-
SMILES	RAM network inh	L major viab	WT yeast gro inh	CHOP inh
CC(=O)O/N=C/c1c(N2CCOCC2)n(C)c2ccccc12	-	99	-	-
O=C(CSc1ccccc1C(=O)O)NC12CC3CC(CC(C3)C1)C2	.	.	.	-
Cc1ccc(S(=O)(=O)CCSc2cccc(C(=O)Nc3ccccc3C(=O)O)c2)cc1	-	-	-	-
C/C(=N\NC(=S)NC(C)C)c1ccc(-n2ccnc2)cc1	-	-	-	-
CCOc1ccc(-n2nc3c(-n4ncc(C#N)c4N)nnc(C)c3c2C)cc1	.	-	.	.
O=C(CNc1ccc(Br)cc1)c1ccccc1	-	-	-	-
CC1(C)CC(=O)c2cnc(N3CCN(c4ccccc4)CC3)nc2C1	-	-	-	87
Cc1ccc(S(=O)(=O)N(C)Cc2nc(-c3ccncc3)no2)cc1	-	-	-	-
CCN(CC)C(=S)NC(=O)Cc1ccccc1	-	-	-	-
CCc1ccc2nc(N3C(=O)C(O)=C(C(=O)c4ccco4)C3c3cccs3)sc2c1 (configuration not stated)	-	-	-	80
NC(=O)CC(NC(=O)Cc1cccc2ccccc12)c1ccc(NCc2ccccn2)c([N+](=O)[O-])c1 (configuration not stated)	.	.	.	-
Cc1ccc(-n2nc(C)c3c2OC(N)=C(C#N)C3c2ccc(F)cc2)cc1 (configuration not stated)	-	-	-	83
O=C(Nc1ncc(Cc2ccc(SC(F)F)cc2)s1)c1ccc(OC(F)F)cc1	-	-	-	71.7
CCNc1ncnc2c1cnn2C	-	-	-	-
COc1cc2cc(CN(Cc3cccs3)C(=S)Nc3ccc(C)cc3)c(=O)[nH]c2cc1OC	-	98	-	-
Cc1ccc(S(=O)(=O)N2CCC(C(=O)NCCN3CCCCCC3)CC2)cc1	-	100	-	-
COC(=O)c1ccc(Oc2nc(C)cc(Oc3ccccc3)n2)cc1	-	95	-	-
O=[N+]([O-])c1ccc(CSc2ncnc3c2ncn3[C@@H]2O[C@H](CO)[C@H](O)C2O)cc1 (some centres not stated)	.	.	.	-
COc1ccccc1CNC(=O)C1(c2ccc(Cl)cc2)CC1	-	-	-	-
Cc1ccc(O)c(C(=O)/C=C/c2ccc3c(c2)OCCO3)c1	-	-	60	-
Cc1ccc(NC(=O)C(=O)NCc2ccc(/C=C(/C#N)C(=O)NCc3cccnc3)o2)cc1C	-	-	-	-
O=C(NCCc1csc(-c2ccc(C(F)(F)F)cc2)n1)c1cccs1	-	-	-	-
CC1=C(C(=O)OC(C)C)C(c2cncc(-c3ccc(F)cc3)c2)C(C#N)=C(N)O1 (configuration not stated)	-	-	-	-
COc1ccccc1Cn1c(C(C)C)nc2ccccc21	.	.	.	-
CCN1C(=O)/C(=C\c2nc3ccccc3c(=O)n2-c2ccccc2)c2ccccc21	9.6	77	-	-
SMILES	RAM network inh	L major viab	WT yeast gro inh	CHOP inh
CCN(CC)S(=O)(=O)c1ccc(OC)c(NC(=O)CSc2cc(Cl)ccc2Cl)c1	9.2	98	-	-
CC(C)Cn1c(=O)c(C(=O)Nc2ccccc2S(N)(=O)=O)c(O)c2ccccc21	-	-	73	73
CCn1c(SCC(=O)N2CCN(c3ccccc3)CC2)nnc1-c1c[nH]c2ccccc12	-	58	-	-
O=[N+]([O-])c1ccc(C2=Nc3cc(Cl)ccc3OC2)cc1	-	-	-	-
Cc1ccc(S(=O)(=O)N(C)C)cc1NC(=O)COC(=O)/C=C/c1cnc2ccccc2n1	8.9	-	-	-
O=C(c1ccc(COc2ccccc2Cl)o1)N1N=C(C(F)F)CC1(O)C(F)F (configuration not stated)	-	-	-	75
Cc1cccc(NC(=O)/C=C/c2ccc([N+](=O)[O-])s2)c1	-	99.9	-	-
COc1ccc(N(C(=O)C(C)C)S(=O)(=O)c2cccs2)cc1	-	80	-	-
CCC(C)(C)n1nnnc1C(c1ccc2ncccc2c1)N1CCN(c2ccc(O)cc2)CC1 (configuration not stated)	.	.	.	-
